{"source": "PubChem BioAssay (Tox21)", "note": "Several values for one entry are separate records, joined by “and”; a condition that tells them apart may be missing. Equal values may be shown once. Results filed as inconclusive are left out. Where a call stands in place of a potency, no number is given. The source holds several records for some structures; these can differ, active in one and inactive in another. Activity calls are given as the source filed them. Calls follow the shape of the dose curve; as a rule, active = well fitted cell-killing curve with a large enough effect in the repeat runs; inconclusive = weak or mixed curves, or effect the other way; inactive = no such curve, though single readings can be large or run the other way. Potency is read from the fitted curve at half-maximal effect."}
{"assay": "qHTS assay to identify small molecule antagonists of the sonic hedgehog signaling (Shh) pathway - cell viability counter screen (AID 1259367); also: nearly all actives have a fitted effect of over 55% in size", "settings": "NIH/3T3 Gli1-Luc viability, CellTiter-Fluor, 24 h; series mostly up to 92.4 µM; viability change, negative = cytotoxic: at the top concentration", "from_the_text": "National Center for Advancing Translational Sciences [NCATS]\nNIH Chemical Genomics Center [NCGC]\nU.S. Environmental Protection Agency [EPA]\nNational Institutes of Environmental Health Sciences [NIEHS]\nNational Toxicology Program [NTP]\nU.S. Food and Drug Administration [FDA]\nThe sonic hedgehog (Shh) pathway is essential for normal embryonic development. Dysregulation of the Shh pathway can cause severe developmental defects in organs. Therefore chemicals that interfere with the pathway are potential developmental toxicants. A cell line designated 3T3Gli1-Luc (DMB/OARSA/CFSAN/FDA, Laurel, MD), a NIH/3T3 derived clone containing stably integrated Gli1-Luc reporter is used to detect chemical interference of the Shh pathway, by changes in the expression of the firefly Luc gene under the control of the Gli1 transcriptional response element. This cell line was used to screen Tox21 libraries for identifying and prioritizing the potential developmental toxicants that interfere Shh pathway. Conditioned medium-stimulated mode was used to screen for chemicals inhibiting Shh signaling. The cytotoxicity of the compounds was tested in parallel by measuring the cell viability using CellTiter-Fluor assay system (Promega, Madison, WI) in the same wells.\nTox21 Assay Protocol Summary:\n3T3 Gli1-Luc cells were dispensed at 2,000 per well in 5uL of culture medium into white solid bottom 1536-well plates (Greiner Bio-One, Monroe, NC) using a Multidrop Combi (Thermo Scientific, Waltham, MA) dispenser. The assay plates were incubated at 37 C and 5% CO2 for 4hr, and then 23nL of compounds dissolved in DMSO and positive control were transferred using a Pintool station (Wako, San Diego, CA). The compound transfer was followed by the addition of 1ul conditioned medium or assay buffer using two separate tips of Flying Reagent Dispenser (FRD, Aurora Discovery, San Diego, CA). The assay plates were incubated at 37C and 5% CO2 for 24hr. For viability read, after 23hr of compound treatment, 1uL of CellTiter-Fluor reagent (Promega Corporation, Madison, WI) was added to each well of the assay plates using Flying Reagent Dispenser (FRD, Aurora Discovery, San Diego, CA) and incubated the assay plates at 37C for 1hr. The fluorescence signal was quantified using a ViewLux plate reader (Perkin Elmer, Shelton, CT)."}
{"smiles": "CCCCC/C(C=O)=C\\c1ccccc1", "Potency": "inactive"}
{"smiles": "CCCCNC(=O)NS(=O)(=O)c1ccc(N)cc1", "Potency": "inactive"}
{"smiles": "O=C(OCc1ccccc1)c1ccccc1", "Potency": "inactive"}
{"smiles": "C[C@]12C=CC(=O)C=C1CC[C@@H]1[C@@H]2C(=O)C[C@@]2(C)[C@H]1CC[C@]2(O)C(=O)CO", "Potency": "inactive"}
{"smiles": "C=C(C)OC(C)=O", "Potency": "inactive"}
{"smiles": "O=C1OC(c2ccc(O)cc2)(c2ccc(O)cc2)c2ccccc21", "Potency": "54.1 µM (active) and inactive"}
{"smiles": "COC(=O)c1ccc(O)cc1", "Potency": "inactive"}
{"smiles": "Cc1c(N(C)CS(=O)(=O)O)c(=O)n(-c2ccccc2)n1C", "Potency": "inactive"}
{"smiles": "Cc1cccc(C)c1O", "Potency": "inactive"}
{"smiles": "C/C=C/c1ccc(O)c(OC)c1", "Potency": "inactive"}
{"smiles": "O=C(O)CCCCC1CCSS1", "note": "(stereo not given)", "Potency": "inactive"}
{"smiles": "CN/C(=C\\[N+](=O)[O-])NCCSCc1ccc(CN(C)C)o1", "Potency": "inactive"}
{"smiles": "N[C@@H](Cc1c[nH]c2ccc(O)cc12)C(=O)O", "Potency": "inactive"}
{"smiles": "CCCCCCCCOc1ccc(C(=O)c2ccccc2)c(O)c1", "Potency": "inactive"}
{"smiles": "CCCCOC(=O)CCCCCCCCC(=O)OCCCC", "Potency": "inactive"}
{"smiles": "COc1cc2c(c(OC)c1OC)-c1ccc(OC)c(=O)cc1[C@@H](NC(C)=O)CC2", "Potency": "inactive and 48.6 nM (active) and 376 nM (active)"}
{"smiles": "NC(=O)c1ccc([N+](=O)[O-])cc1Cl", "Potency": "inactive"}
{"smiles": "CC1(C)O[C@@H]2[C@@H](CO[C@@]3(COS(N)(=O)=O)OC(C)(C)O[C@@H]23)O1", "Potency": "inactive"}
{"smiles": "NC(=O)OCC(COC(N)=O)c1ccccc1", "Potency": "inactive"}
{"smiles": "CCCCCCCCCCCCCC(=O)OC(C)C", "Potency": "inactive"}
{"smiles": "COC1=CC(=O)C[C@@H](C)[C@]12Oc1c(Cl)c(OC)cc(OC)c1C2=O", "Potency": "inactive"}
{"smiles": "O=c1cc[nH]c(=O)[nH]1", "Potency": "inactive"}
{"smiles": "Cc1cnc(NC(=O)C2=C(O)c3ccccc3S(=O)(=O)N2C)s1", "viability change, negative = cytotoxic": "-10.7% [at 42.5 µM] (inactive)"}
{"smiles": "CCc1cc(C(N)=S)ccn1", "Potency": "inactive"}
{"smiles": "CC(=O)/C=C/C1=C(C)CCCC1(C)C", "Potency": "inactive"}
{"smiles": "NC(=O)NO", "Potency": "inactive"}
{"smiles": "CCCCCCCCCCCCCCCCCC(=O)OCC(O)CO", "note": "(stereo not given)", "Potency": "inactive"}
{"smiles": "c1ccc2[nH]c(-c3cscn3)nc2c1", "Potency": "inactive"}
{"smiles": "Cc1cccc(Nc2cc(Cl)nc(SCC(=O)O)n2)c1C", "Potency": "inactive"}
{"smiles": "C[C@]12CC[C@@H]3c4ccc(O)cc4CC[C@H]3[C@@H]1CCC2=O", "Potency": "inactive"}
{"smiles": "COc1ccc(O)cc1", "Potency": "inactive"}
{"smiles": "CCOCCO", "Potency": "inactive"}
{"smiles": "CC(C)=CCC/C(C)=C/CO", "Potency": "inactive"}
{"smiles": "CO[C@H]1C=CO[C@@]2(C)Oc3c(C)c(O)c4c(O)c(c(/C=N/N5CCN(C)CC5)c(O)c4c3C2=O)NC(=O)/C(C)=C\\C=C[C@H](C)[C@H](O)[C@@H](C)[C@@H](O)[C@@H](C)[C@H](OC(C)=O)[C@@H]1C", "Potency": "24.5 µM (active) and 17.4 µM (active) and 11.9 µM (active)"}
{"smiles": "CCOC(=O)C(C)(C)Oc1ccc(Cl)cc1", "Potency": "inactive"}
{"smiles": "Oc1cccc(O)c1", "Potency": "inactive"}
{"smiles": "N[C@@H](Cc1c[nH]c2ccccc12)C(=O)O", "Potency": "inactive"}
{"smiles": "CC(=O)c1ccc(S(=O)(=O)NC(=O)NC2CCCCC2)cc1", "Potency": "inactive"}
{"smiles": "OCCCc1ccccc1", "Potency": "inactive"}
{"smiles": "C#C[C@]1(O)CC[C@H]2[C@@H]3CCC4=CC(=O)CC[C@@H]4[C@H]3CC[C@@]21CC", "Potency": "inactive"}
